# Measurements reported in the supplement of paper PMC4466140.
# Experiments:
# Assay in all cases: SPOT peptide array binding signal intensity (averaged, normalized) (arbitrary units (background-subtracted, floor 0; scale differs between SH3 domains)); higher = stronger binding of the SH3 domain to the peptide
# CaNbp2 = biological target: CaNbp2
# Outline: (§1)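 Detection of bound protein relied on anti-GST antibody, an HRP anti-mouse secondary and luminol, with imaging and quantification in Genespotter. The bound protein was GST-fused SH3 domains from four yeast species, incubated at 10 μg/ml overnight at 4°C in TBS-based blocking buffer on cellulose membranes carrying synthetic 15-mer peptides with cysteines replaced by serines. Binding signal is normalized, background-subtracted spot intensity averaged over replicates, in arbitrary units that differ between domains.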
# CaRvs167 = biological target: CaRvs167
# Outline: as §1
# CaRvs167-3 = biological target: CaRvs167-3
# Outline: as §1
# CaSho1 = biological target: CaSho1
# Outline: as §1
# CaSla1-D1-D2 = biological target: CaSla1-D1-D2
# Outline: as §1
# CaSla1-D3 = biological target: CaSla1-D3
# Outline: as §1
# ScAbp1 = biological target: ScAbp1
# Outline: as §1
# ScBbc1 = biological target: ScBbc1
# Outline: as §1
# ScBem1-D1 = biological target: ScBem1-D1
# Outline: as §1
# ScBzz1-D1 = biological target: ScBzz1-D1
# Outline: as §1
# ScBzz1-D2 = biological target: ScBzz1-D2
# Outline: as §1
# ScCyk3 = biological target: ScCyk3
# Outline: as §1
# ScFus1 = biological target: ScFus1
# Outline: as §1
# ScHof1 = biological target: ScHof1
# Outline: as §1
# ScHse1 = biological target: ScHse1
# Outline: as §1
# ScLsb1 = biological target: ScLsb1
# Outline: as §1
# ScLsb2 = biological target: ScLsb2
# Outline: as §1
# ScLsb3 = biological target: ScLsb3
# Outline: as §1
# ScLsb4 = biological target: ScLsb4
# Outline: as §1
# ScMyo3 = biological target: ScMyo3
# Outline: as §1
# ScMyo5 = biological target: ScMyo5
# Outline: as §1
# ScNbp2 = biological target: ScNbp2
# Outline: as §1
# ScPex13 = biological target: ScPex13
# Outline: as §1
# ScRvs167 = biological target: ScRvs167
# Outline: as §1
# ScSho1 = biological target: ScSho1
# Outline: as §1
# ScSla1-D1-D2 = biological target: ScSla1-D1-D2
# Outline: as §1
# ScSla1-D3 = biological target: ScSla1-D3
# Outline: as §1
# SpAbp1-D1 = biological target: SpAbp1-D1
# Outline: as §1
# SpBbc1 = biological target: SpBbc1
# Outline: as §1
# SpBzz1-D1 = biological target: SpBzz1-D1
# Outline: as §1
# SpBzz1-D2 = biological target: SpBzz1-D2
# Outline: as §1
# SpCyk3 = biological target: SpCyk3
# Outline: as §1
# SpHof1 = biological target: SpHof1
# Outline: as §1
# SpHof1-2 = biological target: SpHof1-2
# Outline: as §1
# SpHof1-3 = biological target: SpHof1-3
# Outline: as §1
# SpHse1 = biological target: SpHse1
# Outline: as §1
# SpLsb1 = biological target: SpLsb1
# Outline: as §1
# SpLsb4 = biological target: SpLsb4
# Outline: as §1
# SpMyo1 = biological target: SpMyo1
# Outline: as §1
# SpNbp2 = biological target: SpNbp2
# Outline: as §1
# SpPex13 = biological target: SpPex13
# Outline: as §1
# SpRvs167 = biological target: SpRvs167
# Outline: as §1
# SpSla1-D1-D2 = biological target: SpSla1-D1-D2
# Outline: as §1
# SpSla1-D3 = biological target: SpSla1-D3
# Outline: as §1
# AgAbp1 = biological target: AgAbp1
# Outline: as §1
# AgBbc1 = biological target: AgBbc1
# Outline: as §1
# AgBem1-D1 = biological target: AgBem1-D1
# Outline: as §1
# AgBzz1-D1 = biological target: AgBzz1-D1
# Outline: as §1
# AgBzz1-D2 = biological target: AgBzz1-D2
# Outline: as §1
# AgCyk3 = biological target: AgCyk3
# Outline: as §1
# AgFus1 = biological target: AgFus1
# Outline: as §1
# AgHof1 = biological target: AgHof1
# Outline: as §1
# AgHse1 = biological target: AgHse1
# Outline: as §1
# AgLsb1 = biological target: AgLsb1
# Outline: as §1
# AgLsb4 = biological target: AgLsb4
# Outline: as §1
# AgMyo5 = biological target: AgMyo5
# Outline: as §1
# AgNbp2 = biological target: AgNbp2
# Outline: as §1
# AgRvs167 = biological target: AgRvs167
# Outline: as §1
# AgSho1 = biological target: AgSho1
# Outline: as §1
# AgSla1-D1-D2 = biological target: AgSla1-D1-D2
# Outline: as §1
# AgSla1-D3 = biological target: AgSla1-D3
# Outline: as §1
# CaAbp1-D1 = biological target: CaAbp1-D1
# Outline: as §1
# CaAbp1-D2 = biological target: CaAbp1-D2
# Outline: as §1
# CaBbc1 = biological target: CaBbc1
# Outline: as §1
# CaBem1-D1 = biological target: CaBem1-D1
# Outline: as §1
# CaBzz1-D1 = biological target: CaBzz1-D1
# Outline: as §1
# CaBzz1-D2 = biological target: CaBzz1-D2
# Outline: as §1
# CaCyk3 = biological target: CaCyk3
# Outline: as §1
# CaFus1 = biological target: CaFus1
# Outline: as §1
# CaHof1 = biological target: CaHof1
# Outline: as §1
# CaHse1 = biological target: CaHse1
# Outline: as §1
# CaLsb1 = biological target: CaLsb1
# Outline: as §1
# CaLsb4 = biological target: CaLsb4
# Outline: as §1
# CaMyo5 = biological target: CaMyo5
# Outline: as §1
binder,measurement,setting,value
DKKTKPTPPPKPSHL,SPOT peptide array binding signal intensity,CaNbp2,≤ 0
same,SPOT peptide array binding signal intensity,CaRvs167,0.333
same,SPOT peptide array binding signal intensity,CaRvs167-3,3.5
same,SPOT peptide array binding signal intensity,CaSho1,24
same,SPOT peptide array binding signal intensity,CaSla1-D1-D2,≤ 0
same,SPOT peptide array binding signal intensity,CaSla1-D3,≤ 0
same,SPOT peptide array binding signal intensity,ScAbp1,2120
same,SPOT peptide array binding signal intensity,ScBbc1,≤ 0
same,SPOT peptide array binding signal intensity,ScBem1-D1,≤ 0
same,SPOT peptide array binding signal intensity,ScBzz1-D1,1
same,SPOT peptide array binding signal intensity,ScBzz1-D2,46.5
same,SPOT peptide array binding signal intensity,ScCyk3,≤ 0
same,SPOT peptide array binding signal intensity,ScFus1,1
same,SPOT peptide array binding signal intensity,ScHof1,1.5
same,SPOT peptide array binding signal intensity,ScHse1,16.5
same,SPOT peptide array binding signal intensity,ScLsb1,≤ 0
same,SPOT peptide array binding signal intensity,ScLsb2,≤ 0
same,SPOT peptide array binding signal intensity,ScLsb3,1270
same,SPOT peptide array binding signal intensity,ScLsb4,≤ 0
same,SPOT peptide array binding signal intensity,ScMyo3,0.5
same,SPOT peptide array binding signal intensity,ScMyo5,≤ 0
same,SPOT peptide array binding signal intensity,ScNbp2,4
same,SPOT peptide array binding signal intensity,ScPex13,138
same,SPOT peptide array binding signal intensity,ScRvs167,≤ 0
same,SPOT peptide array binding signal intensity,ScSho1,280
same,SPOT peptide array binding signal intensity,ScSla1-D1-D2,≤ 0
same,SPOT peptide array binding signal intensity,ScSla1-D3,3
same,SPOT peptide array binding signal intensity,SpAbp1-D1,2240
same,SPOT peptide array binding signal intensity,SpBbc1,3.5
same,SPOT peptide array binding signal intensity,SpBzz1-D1,235
same,SPOT peptide array binding signal intensity,SpBzz1-D2,≤ 0
same,SPOT peptide array binding signal intensity,SpCyk3,≤ 0
same,SPOT peptide array binding signal intensity,SpHof1,0.75
same,SPOT peptide array binding signal intensity,SpHof1-2,6.5
same,SPOT peptide array binding signal intensity,SpHof1-3,86
same,SPOT peptide array binding signal intensity,SpHse1,0.75
same,SPOT peptide array binding signal intensity,SpLsb1,138
same,SPOT peptide array binding signal intensity,SpLsb4,≤ 0
same,SPOT peptide array binding signal intensity,SpMyo1,≤ 0
same,SPOT peptide array binding signal intensity,SpNbp2,≤ 0
same,SPOT peptide array binding signal intensity,SpPex13,1.5
same,SPOT peptide array binding signal intensity,SpRvs167,33.3
same,SPOT peptide array binding signal intensity,SpSla1-D1-D2,≤ 0
same,SPOT peptide array binding signal intensity,SpSla1-D3,1
RAPPPVPKKPSSRIA,SPOT peptide array binding signal intensity,AgAbp1,8420
same,SPOT peptide array binding signal intensity,AgBbc1,1600
same,SPOT peptide array binding signal intensity,AgBem1-D1,51.5
same,SPOT peptide array binding signal intensity,AgBzz1-D1,3320
same,SPOT peptide array binding signal intensity,AgBzz1-D2,373
same,SPOT peptide array binding signal intensity,AgCyk3,≤ 0
same,SPOT peptide array binding signal intensity,AgFus1,≤ 0
same,SPOT peptide array binding signal intensity,AgHof1,415
same,SPOT peptide array binding signal intensity,AgHse1,102
same,SPOT peptide array binding signal intensity,AgLsb1,676
same,SPOT peptide array binding signal intensity,AgLsb4,48
same,SPOT peptide array binding signal intensity,AgMyo5,36.8
same,SPOT peptide array binding signal intensity,AgNbp2,3960
same,SPOT peptide array binding signal intensity,AgRvs167,230
same,SPOT peptide array binding signal intensity,AgSho1,296
same,SPOT peptide array binding signal intensity,AgSla1-D1-D2,≤ 0
same,SPOT peptide array binding signal intensity,AgSla1-D3,380
same,SPOT peptide array binding signal intensity,CaAbp1-D1,2320
same,SPOT peptide array binding signal intensity,CaAbp1-D2,4330
same,SPOT peptide array binding signal intensity,CaBbc1,1870
same,SPOT peptide array binding signal intensity,CaBem1-D1,12.5
same,SPOT peptide array binding signal intensity,CaBzz1-D1,5970
same,SPOT peptide array binding signal intensity,CaBzz1-D2,2940
same,SPOT peptide array binding signal intensity,CaCyk3,61.5
same,SPOT peptide array binding signal intensity,CaFus1,28.5
same,SPOT peptide array binding signal intensity,CaHof1,≤ 0
same,SPOT peptide array binding signal intensity,CaHse1,1200
same,SPOT peptide array binding signal intensity,CaLsb1,0.5
same,SPOT peptide array binding signal intensity,CaLsb4,2220
same,SPOT peptide array binding signal intensity,CaMyo5,2.5
same,SPOT peptide array binding signal intensity,CaNbp2,1040
same,SPOT peptide array binding signal intensity,CaRvs167,170
same,SPOT peptide array binding signal intensity,CaRvs167-3,1
same,SPOT peptide array binding signal intensity,CaSho1,94
same,SPOT peptide array binding signal intensity,CaSla1-D1-D2,3890
same,SPOT peptide array binding signal intensity,CaSla1-D3,250
same,SPOT peptide array binding signal intensity,ScAbp1,2860
same,SPOT peptide array binding signal intensity,ScBbc1,270
same,SPOT peptide array binding signal intensity,ScBem1-D1,9
same,SPOT peptide array binding signal intensity,ScBzz1-D1,565
same,SPOT peptide array binding signal intensity,ScBzz1-D2,33
same,SPOT peptide array binding signal intensity,ScCyk3,7
same,SPOT peptide array binding signal intensity,ScFus1,1
same,SPOT peptide array binding signal intensity,ScHof1,1.5
same,SPOT peptide array binding signal intensity,ScHse1,≤ 0
same,SPOT peptide array binding signal intensity,ScLsb1,452
same,SPOT peptide array binding signal intensity,ScLsb2,1030
same,SPOT peptide array binding signal intensity,ScLsb3,4390
same,SPOT peptide array binding signal intensity,ScLsb4,52.5
same,SPOT peptide array binding signal intensity,ScMyo3,80.5
same,SPOT peptide array binding signal intensity,ScMyo5,50.2
same,SPOT peptide array binding signal intensity,ScNbp2,5230
same,SPOT peptide array binding signal intensity,ScPex13,869
same,SPOT peptide array binding signal intensity,ScRvs167,1400
same,SPOT peptide array binding signal intensity,ScSho1,2740
same,SPOT peptide array binding signal intensity,ScSla1-D1-D2,2100
same,SPOT peptide array binding signal intensity,ScSla1-D3,331
same,SPOT peptide array binding signal intensity,SpAbp1-D1,2240
same,SPOT peptide array binding signal intensity,SpBbc1,26
same,SPOT peptide array binding signal intensity,SpBzz1-D1,2030
same,SPOT peptide array binding signal intensity,SpBzz1-D2,198
same,SPOT peptide array binding signal intensity,SpCyk3,5
same,SPOT peptide array binding signal intensity,SpHof1,186
same,SPOT peptide array binding signal intensity,SpHof1-2,20.2
same,SPOT peptide array binding signal intensity,SpHof1-3,372
same,SPOT peptide array binding signal intensity,SpHse1,126
same,SPOT peptide array binding signal intensity,SpLsb1,1720
same,SPOT peptide array binding signal intensity,SpLsb4,1110
same,SPOT peptide array binding signal intensity,SpMyo1,151
same,SPOT peptide array binding signal intensity,SpNbp2,48.5
same,SPOT peptide array binding signal intensity,SpPex13,≤ 0
same,SPOT peptide array binding signal intensity,SpRvs167,1860
same,SPOT peptide array binding signal intensity,SpSla1-D1-D2,576
same,SPOT peptide array binding signal intensity,SpSla1-D3,≤ 0
